# tim23-1 inh: tim23-1 yeast growth inhibition; S. cerevisiae tim23-1 growth, BacTiter-Glo luminescence, 24 h; inhibition, % at 20 µM; 330,000 compounds, 1.3% hits;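 active means growth inhibition of the mutant yeast at or above 50%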;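 further: temperature-sensitive mutant grown at 25 °C; plate controls were DMSO-treated mutant yeast for no effect and medium wells lacking yeast for full effect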
# TIM10 inh: growth inhibitors of TIM10 yeast strain; S. cerevisiae TIM10 strain growth, BacTiter-Glo luminescence, 24 h; inhibition, % at 10 µM; 330,000 compounds, 1.4% hits; AID 463195;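 active means inhibition of 40% or more at the single tested concentration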;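 further: wild-type TIM10 isogenic control strain grown at permissive 25 °C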
# PfHsp90 yeast 2: growth inhibition of yeast expressing Plasmodium Hsp90 | 310,000 compounds, 0.32% hits | S. cerevisiae expressing PfHsp90, BacTiter-Glo ATP, 48 h; yeast lacking PDR1 and PDR3 efflux regulators | inhibition, % at 9.4 µM | AID 504621;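 active means every replicate shows inhibition above about 80%, whatever the replicate mean, limit read from the data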;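 further: 0% = DMSO neutral controls and 100% = 20 µM radicicol positive controls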
# NLRP3 yeast inh: inhibitors of NALP3 inflammasome in yeast; 330,000 compounds, 0.39% hits; Yeast reconstituted NLRP3/ASC/caspase-1, beta-gal luminescence, 24 h; inhibition, % at 10 µM;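 active means inhibition of 50% or more; inactive means inhibition below 50%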;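 further: plate controls were induced DMSO wells for no effect and uninduced yeast grown without galactose for full effect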
# NALP1 yeast inh: NALP1 inhibition. 280,000 compounds, 0.61% hits. inhibition, % at 10 µM. S. cerevisiae NALP1/ASC/caspase-1 growth, X-gal OD620, 72 h. AID 2071; in the data active means inhibition mostly above about 24%, no sharp cut-off; inactive means mostly below about 32%
# tim10-1 inh: inhibits growth of tim10-1 mutant yeast; S. cerevisiae tim10-1 ts strain growth, BacTiter-Glo, 24 h; inhibition, % at 20 µM; 330,000 compounds, 2.2% hits;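 active means inhibition of at least 40%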;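 further: mutant grown at 25 °C; 0% = DMSO wells with yeast and 100% = wells holding no yeast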
# NALP3 yeast conf: NALP3 inhibition confirmation in yeast. shares compounds with NLRP3 yeast inh. yeast expressing human NALP3, luminescence. inhibition, % at 10 µM. 1,300 compounds, 81% hits. AID 435006; in the data active means inhibition above about 48%
# Casp1 ASC ctr: active in yeast caspase-1-ASC counter-screen for NALP3 inhibitors; shares compounds with NLRP3 yeast inh; yeast expressing Caspase-1-ASC, luminescence counter screen; inhibition, % at 10 µM; 1,000 compounds, 66% hits; AID 488784
# NALP3 yeast rt: confirmation retest of NALP3 inhibitors in yeast; 1,000 compounds, 53% hits; yeast expressing human NALP3, luminescence read-out; shares compounds with NLRP3 yeast inh; AID 488794; inhibition, % at 10 µM
# * marks the source's active call; other numbers are inactive results; . = no result given. Shown are actives, neighbours in structure and some others; about 4.2% of the full set was active somewhere. Unless noted, no stated cut-off is given here; in the data, active means inhibition above about 50%; inactive means the rest.
SMILES,tim23-1 inh,TIM10 inh,PfHsp90 yeast 2,NLRP3 yeast inh,NALP1 yeast inh,tim10-1 inh,NALP3 yeast conf,Casp1 ASC ctr,NALP3 yeast rt
O=C(O)c1ccc(Nc2nc(-c3ccc([N+](=O)[O-])cc3)nc3ccccc23)cc1,-7,-9,-32,22,23,-8,.,.,.
Cc1ccc(NC(=O)c2cc3ccccc3o2)cc1Cl,47,38,10,50*,9,-4,68*,39,40
CC1CN(c2nc(Nc3ccccc3F)nc(N)c2[N+](=O)[O-])CC(C)O1 (stereo not given),15,-15,-12,26,0,11,.,.,.
CN1CCN(c2oc(COc3ccc(-c4ccccc4)cc3)nc2C#N)CC1,22,13,0,60*,33,-1,50*,76*,65*
Cc1ccc(C)c(NC(=S)NCCSc2ccc(Cl)cc2)c1,17,19,-36,23,27,26,.,.,.
C=CCNC(=S)N/N=C/c1ccc(N(CC)Cc2ccccc2)cc1,41,34,12,15,24,26,.,.,.
CC1Cc2ccccc2N1C(=O)CN(C)CC(=O)Nc1ccc(F)cc1 (stereo not given),33,11,21,24,.,11,.,.,.
Cc1noc(C)c1C(=O)Nc1nc2ccccc2s1,16,4,.,50*,.,12,49*,39,31
N#Cc1nc(COc2ccc(Br)cc2)oc1N1CCCC1,32,-14,.,54*,12,22,62*,50*,41
S=c1[nH]nc(COc2ccccc2)n1/N=C/C=C/c1ccccc1,7,20,-2,22,17,16,.,.,.
CCOc1ccccc1NC(=O)CCSc1nc2n[nH]c(C)c2c(=N)n1-c1ccccc1Cl,1,22,-7,-5,7,21,.,.,.
Cc1snc(SCc2ccc(Cl)cc2)c1C#N,1,5,9,52*,28,-5,49*,63*,25
COc1ccccc1-n1c(SCC(=O)NC2CCS(=O)(=O)C2)nc2cc([N+](=O)[O-])ccc21 (stereo not given),3,7,-23,1,23,10,.,.,.
Cc1cc(S(=O)(=O)N2CCCCCC2)c(Cl)cc1Cl,-5,1,.,61*,-4,3,64*,71*,50
COc1ccc(CSCCN)cc1Cl,27,18,8,68*,12,7,69*,71*,73*
COc1ccc(NC(=O)c2cc3ccccc3o2)cc1,40,12,-1,55*,5,-11,79*,66*,61*
O=C(NCCCN1CCOCC1)/C(=C/c1ccc(F)cc1)NC(=O)c1ccccc1,-9,-16,7,14,-1,8,.,.,.
O=C1/C(=C/c2cccnc2)SC(=S)N1CCc1ccccc1,23,-25,21,50*,-1,9,14,.,.
COC(=O)c1c(C(=O)OC)c(-c2cccc(F)c2)n2c1CS(=O)(=O)C2,-3,-6,11,0,10,-4,.,.,.
CCS(=O)(=O)c1nc(S(=O)(=O)c2ccc(C)cc2)c(NCCCn2ccnc2)s1,-7,-14,-11,9,7,1,.,.,.
CN(C)c1ccc(C=NCC2COc3ccccc3O2)cc1 (stereo not given),-7,5,-13,15,-12,1,.,.,.
CCOC(=O)Nc1ccc(S(=O)(=O)NC2CCCCC2)cc1,7,-2,8,57*,3,-5,68*,.,.
CC(=O)C(Cc1ccccc1)NC(=O)COC(=O)c1cccc(C)c1[N+](=O)[O-] (stereo not given),17,5,-1,17,.,10,.,.,.
O=[N+]([O-])c1cccnc1S(=O)(=O)c1ccccc1,9,-5,9,58*,25,22,63*,50*,39
O=[N+]([O-])c1ccc(NCc2ccc(Cl)cc2)nc1,32,20,3,18,22,35,.,.,.
SMILES,tim23-1 inh,TIM10 inh,PfHsp90 yeast 2,NLRP3 yeast inh,NALP1 yeast inh,tim10-1 inh,NALP3 yeast conf,Casp1 ASC ctr,NALP3 yeast rt
O=C(NC(=S)Nc1ccc2c(c1)OCCO2)c1ccccc1F,17,31,-17,11,10,34,.,.,.
O=S(=O)(c1cccc(Cl)c1)N1CCN(S(=O)(=O)c2ccc3c(c2)OCCO3)CC1,-13,-20,5,16,.,-8,.,.,.
CC1=C(C)CC(C(=O)Nc2ccc3c(c2)OCO3)C(C(=O)O)C1 (stereo not given),10,2,-11,-3,11,11,.,.,.
Nc1cc(N2CCCCC2)c([N+](=O)[O-])cc1Cl,35,-10,12,51*,36,-4,9,.,.
COc1cc(OC)cc(-c2cc3cc4c(cc3cn2)OCO4)c1,21,11,-33,56*,.,14,56*,50,43
COc1ccccc1C(=O)Nc1cc(Cl)ccc1O,-19,0,-4,44,22,8,.,.,.
Clc1ccccc1N=C1NN=C(c2cccs2)CS1,38,19,.,52*,12,27,71*,59*,50
N#CCCN(Cc1ccccc1)C(=O)Nc1ccc(F)cc1,-3,-2,-1,14,16,-4,.,.,.
CC(C)c1nc(N2CCN(C(=O)c3ccccc3)CC2)c(C#N)c2c1COC(C)(C)C2,-9,23,68,0,0,-4,.,.,.
C[C@H](NC(=O)c1[nH]cnc1C(=O)Nc1ccc(Cl)cc1)C(=O)OC(C)(C)C,37,11,-29,58*,.,17,65*,30,25
COCc1cc(C)nc(N2CCN(c3ccccc3)CC2)c1C#N,30,8,-10,10,8,19,.,.,.
CCCOc1cc(C)c(S(=O)(=O)N2CCOCC2)cc1C,18,9,.,57*,37,8,52*,.,.
CCSc1nnc(NC(=O)c2cccs2)s1,22,7,18,53*,-6,34,64*,39,44
O=C(Nc1ccc(-c2nc3cccnc3s2)cc1)c1ccco1,32,-15,29,51*,.,-52,72*,46,48
CC(C)(C)C(=O)Nc1ccc(N=Nc2ccccc2)cc1,7,25,13,53*,-6,17,65*,50,39
O=C(Nc1ccc(Cl)cc1)[C@@H]1[C@@H]2C(=O)N(c3ccc(Cl)cc3)C(=O)[C@@H]2[C@H]2C=CC=NN21,17,-23,.,-12,-8,18,.,.,.
COc1ccc(N=C2S/C(=C\c3ccc(N4CCOCC4)o3)C(=O)N2CCc2c[nH]c3ccccc23)cc1,26,12,4,57*,6,2,54*,.,.

# High-throughput results (PubChem BioAssay)
